From PubChem BioAssay (NCATS)
Where “and” joins values, the source holds several entries; their conditions need not be identical. Equal values may be shown once. Records with an inconclusive call do not appear. Calls of active or inactive are those of the source. Unless noted, calls come from the whole dose curve; as a rule, active = well fitted curve in the direction sought with a large enough effect; inconclusive = small, poorly fitted or top-dose-only effect, or another doubt; inactive = no such curve, though single readings can be large; an effect the other way counts as inactive or inconclusive.

Tests used:
[1] = Cellular Toxicity (caspase-3) MRC-5 (AID 659);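 note: 0% = DMSO basal and 100% = 10 µM staurosporine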
How it was run: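 Concentration-dependent caspase 3/7 activation is measured in human normal lung fibroblasts (MRC-5) following 16-hour treatment. AC50 values come from standard Hill-equation modeling of luminescence normalized to DMSO and 10 uM staurosporine.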

[2] = Cellular Toxicity (caspase-3) Mesangial (AID 660);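 note: combined caspase 3 and 7 activity read by Caspase-Glo luminescence; cells exposed to compound for 16 h before the caspase read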
How it was run: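 Human renal glomerular mesangial cells, 1000/well, 5 h at 37 C before 16 h compound treatment. Caspase-Glo 3/7 luminescence after 20 min; normalized to DMSO and 100 uM tamoxifen, AC50 from Hill fit.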

[3] = Cellular Toxicity (caspase-3) SK-N-SH (AID 661);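 note: 0% = DMSO basal and 100% = 10 µM staurosporine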
How it was run: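 Human SK-N-SH neuroblastoma cells, 1500/well, were exposed to compounds for 16 hours at 37 °C. Caspase-Glo 3/7 luminescence was normalized to DMSO (basal) and 10 uM staurosporine (100%), and AC50 came from a Hill fit.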

[4] = Cellular Toxicity (caspase-3) H-4-II-E (AID 663);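 note: cells exposed to compound for 16 hr before readout; 0% = DMSO basal and 100% = 100 µM tamoxifen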
How it was run: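 Apoptosis induction is scored as increased luminescence from caspase 3/7 substrate cleavage in rat hepatoma H-4-II-E cells exposed to compound for 16 hr. Activity is scaled between DMSO and 100 uM tamoxifen.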

[5] = Cellular Toxicity (caspase-3) Hek293 (AID 664);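 note: cells exposed to compound for 16 h at 37 °C before readout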
How it was run: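 HEK293 cells in complete medium treated 16 h at 37 °C, then Caspase-Glo 3/7 luminescence read after 20 min at room temperature. Normalized to DMSO and 100 uM tamoxifen; AC50 from Hill fit of concentration-response.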

[6] = Cellular Toxicity (caspase-3) N2a (AID 665);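 note: compound exposure lasted 16 h at 37 °C before readout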
How it was run: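 Mouse N2a neuroblastoma cells, 1500 per well, treated 16 h at 37 °C in complete medium; caspase-3/7 activity by Caspase-Glo luminescence after 1 h. Normalized to DMSO and 10 uM staurosporine; AC50 from Hill fits.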

[7] = Cellular Toxicity (caspase-3) NIH 3T3 (AID 666);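 note: 0% = DMSO basal and 100% = 100 µM tamoxifen stimulation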
How it was run: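 Mouse NIH 3T3 fibroblasts (1000/well) treated 16 h at 37 C; caspase-3/7 activity measured by Caspase-Glo 3/7 luminescence after 20 min. Normalized to DMSO and 100 uM tamoxifen; AC50 from Hill fits.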

[8] = Cellular Toxicity (caspase-3) Renal Proximal Tubule (AID 667);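 note: cells exposed to compound for 16 hours at 37 °C before detection; 0% = DMSO basal and 100% = 10 µM staurosporine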
How it was run: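 Caspase-Glo 3/7 read-out, rat primary kidney proximal tubule cells. Compound exposure 16 h, 37 °C; detection after 1 h at RT. Activity scaled to DMSO and 10 uM staurosporine.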

[9] = Cell Viability - LYMP2-001 (AID 921);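 note: series mostly up to about 92 µM; cells exposed to compound for 24 h at 37 °C; 0% = DMSO only and full inhibition = tetraoctylammonium bromide control wells; nearly all actives have a fitted effect of over 70% in size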
How it was run: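 A lymphoblastoid cell line of human origin was treated with library compounds across a concentration series for 24 hours, and viable cell number was estimated from ATP-driven luciferase light output. Hill modeling gave AC50.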

[10] = MultiTox-Fluor Cytotoxicity Assay - LYMP1-001 - Dead Cells (AID 946)
How it was run: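 Cytotoxicity as increased dead-cell protease fluorescence (bis-AAF-R110, 485/520 nm), read 60 min after MultiTox-Fluor reagent. Human lymphoblastoid line exposed 16 h; Hill-fitted AC50, with DMSO as 0% and 15 uM tetraoctylammonium bromide as 100%.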

[11] = MultiTox-Fluor Cytotoxicity Assay - LYMP1-001 - Live Cells (AID 947);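 note: 0% = DMSO only and full inhibition = tetraoctylammonium bromide control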
[12] = Cell Viability - LYMP1-002 - Assay at 16 hr (AID 948);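 note: 0% = DMSO alone and full effect = 92 µM tetraoctylammonium bromide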
How it was run: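 In this qHTS, lymphoblastoid LYMP1-002 cells (human) receive compounds for 16 hr at 37 C. Viability is taken from CellTiter-Glo ATP luminescence, and AC50 derives from standard Hill fits.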

[13] = MultiTox-Fluor Cytotoxicity Assay - LYMP1-002 - Live Cells (AID 955); note: % is set by controls: 0 for no effect and ±100 for the full control effect
How it was run: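 Human lymphoblastoid LYMP1-002 cells, 2500/well, treated 16 h at 37 C in complete medium. Live-cell protease activity via GF-AFC fluorescence (Ex/Em 405/510) after 60 min reagent incubation; AC50 from Hill fits.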

[14] = MultiTox-Fluor Cytotoxicity Assay - LYMP1-002 - Dead Cells (AID 960); note: nearly all actives have a fitted effect of over 60% in size
How it was run: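 Human lymphoblastoid LYMP1-002 cells, 2500/well, treated 16 h at 37 C; dead-cell protease cleavage of bis-AAF-R110 read by fluorescence (485/520); normalized to DMSO and 15 uM tetraoctylammonium bromide; AC50 from Hill fit.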

[15] = MultiTox-Fluor Cytotoxicity Assay - LYMP1-003 - Dead Cells (AID 961); note: nearly all actives have a fitted effect of over 70% in size
How it was run: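 Dead-cell protease release, detected as bis-AAF-R110 fluorescence at 485/520 nm, was measured in LYMP1-003 cells after 16 h compound treatment at 37 C. AC50 values came from Hill-modeled qHTS curves normalized to DMSO (0%) and 15 uM tetraoctylammonium bromide (100%).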

[16] = qHTS assay for small molecule agonists of the antioxidant response element (ARE) signaling pathway measured by Nrf2-dependant transcriptional activity (AID 720636; active = well fitted curve in the direction sought with a large enough effect in the repeat runs; an effect the other way counts as inactive or inconclusive;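 note: HepG2 cells with an ARE-driven luciferase reporter; % of control where 0% means no effect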)
How it was run: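 In HepG2 cells engineered with an Nrf2-responsive luciferase gene, ARE induction was quantified as luminescence after 16 hr compound treatment at 37 C.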

[17] = qHTS assay for small molecule antagonists of the retinoid-related orphan receptor gamma (ROR-gamma) signaling pathway - cell viability counter screen (AID 720652; active = well fitted curve in the direction sought with a large enough effect in the repeat runs; an effect the other way counts as inactive or inconclusive;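 note: CHO reporter cells with doxycycline-induced ROR-gamma expression; series mostly up to about 92 µM; compound exposure lasted 16 hr before ATP read; % is set by controls: 0 for no effect and ±100 for the full control effect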)
How it was run: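 CHO cells carrying TET-inducible ROR and RORE-luciferase reporter, plated 5 hr, then dosed with compound plus doxycycline. After 16 hr at 37 C, viability read as intracellular ATP by CellTiter-Glo luminescence.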

[18] = qHTS assay for small molecule agonists of the antioxidant response element (ARE) signaling pathway measured by Nrf2-dependant transcriptional activity - cell viability counter screen (AID 720653; active = well fitted curve in the direction sought with a large enough effect in the repeat runs; an effect the other way counts as inactive or inconclusive; note: % is set by controls: 0 for no effect and ±100 for the full control effect); conditions: ARE-bla HepG2 viability, CellTiter-Glo ATP luminescence, 16 h; active compounds read low
How it was run: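 Cytotoxicity counter screen: intracellular ATP quantified by CellTiter-Glo luminescence in the same ARE-bla HepG2 plates, after 16 h compound exposure and a 2 h beta-lactamase substrate step.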

[19] = qHTS assay for cell viability of HEK293 cells (AID 743288); conditions: ATP luminescence (CellTiter-Glo), 18 h, active compounds read low; note: % is set by controls: 0 for no effect and ±100 for the full control effect; nearly all actives have a fitted effect of over 50% in size
How it was run: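 Luminescent ATP quantitation served as the viability read-out. Cells (parental HEK293, 2,000/well) received compounds after at least 5 h at 37 C and were exposed for 18 h before a 30 min room-temperature reagent step.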

[20] = qHTS assay for cell viability of the p53RE-bla HCT-116 cell line (AID 743292); note: % is set by controls: 0 for no effect and ±100 for the full control effect; nearly all actives have a fitted effect of over 55% in size
How it was run: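 Intracellular ATP of p53RE-bla HCT-116 cells measured by luciferase luminescence following 16 h compound incubation at 37 C; DMSO-only wells served as vehicle controls.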

Measured: max response

C=CC(C)(O)CCC=C(C)C (stereo not given)
inactive: [1] | [2] | [3] | [4] | [5] | [6] | [7] | [8] | [9] | [10] | [11] | [12] | [13] | [14] | [15] | [16] | [17] | [18] 12.9% and 1.07% | [19] 5.28% and -11.2% | [20]

COS(C)(=O)=O
inactive: [1] | [2] | [3] | [4] | [5] | [6] | [7] | [8] | [9] | [10] | [11] | [12] | [13] | [14] | [15] | [16] | [17] | [18] -2.28% | [19] 1.66% | [20]

C=C(C)[C@H]1CC=C(C)C(=O)C1
inactive: [1] | [2] | [3] | [4] | [5] | [6] | [7] | [8] | [9] | [10] | [11] | [12] | [13] | [14] | [15] | [16] | [17] | [18] -9.52% and 8.39% | [19] -10.1% and -1.01% | [20]
